# Reference: article PMC7862700, “An all-to-all approach to the identification of sequence-specific readers for epigenetic DNA modifications on cytosine”
# Key:
# Assay in all cases: DAPPL (digital affinity profiling via proximity ligation, sequencing); 10 mM Tris-HCl pH 7.5, 50 mM NaCl, 1 mM DTT, 4% glycerol, room temperature, 30 min; GST-TFs on glutathione beads, 16-mer random dsDNA library, 0.1% formaldehyde crosslink after washing; high values mean tight binding
# FEV = target: T1, FEV (Homo sapiens, UniProt Q99581 1-238); conditions: protein: recombinant; tags: N-terminal GST; dsDNA, one strand shown
# T1 sequence: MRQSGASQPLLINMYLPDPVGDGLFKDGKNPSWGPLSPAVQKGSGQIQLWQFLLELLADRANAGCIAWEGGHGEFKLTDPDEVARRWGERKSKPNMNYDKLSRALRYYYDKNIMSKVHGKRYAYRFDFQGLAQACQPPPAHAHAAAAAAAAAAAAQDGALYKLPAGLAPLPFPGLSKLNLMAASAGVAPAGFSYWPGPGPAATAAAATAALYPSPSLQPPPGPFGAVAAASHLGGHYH
# Summary of the method: (§1)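 Yeast served to express human transcription factors as GST fusions, which were then captured on glutathione beads and labelled with DNA barcodes. Pooled with a tag-only sample, they were incubated with 200 nmole of a 16-mer random double-stranded DNA library for 30 min at room temperature in Tris/NaCl/DTT/glycerol buffer, washed, crosslinked with 0.1% formaldehyde, ligated by proximity, amplified by PCR and sequenced. Dividing each hexamer's read frequency for a factor by its frequency for the tag-only sample gives the binding signal.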
# ETV5 = ETV5 (Homo sapiens, UniProt P41161 1-510); conditions: protein: recombinant; tags: N-terminal GST; dsDNA, one strand shown
# Summary of the method: as §1
# HSF1 = HSF1 (Homo sapiens, UniProt Q00613 1-529); conditions: protein: recombinant; tags: N-terminal GST; chain copies: 3; dsDNA, one strand shown
# Summary of the method: as §1
# SPIC = target: T2, SPIC (Homo sapiens, UniProt Q8N5J4 1-248); conditions: protein: recombinant; tags: N-terminal GST; dsDNA, one strand shown
# T2 sequence: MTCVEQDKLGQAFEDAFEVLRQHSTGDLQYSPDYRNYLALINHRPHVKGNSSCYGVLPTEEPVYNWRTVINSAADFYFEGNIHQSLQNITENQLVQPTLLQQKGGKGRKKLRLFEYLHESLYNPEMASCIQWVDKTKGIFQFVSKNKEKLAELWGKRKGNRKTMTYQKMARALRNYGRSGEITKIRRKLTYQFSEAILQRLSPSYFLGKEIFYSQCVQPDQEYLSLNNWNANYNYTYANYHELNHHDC
# Summary of the method: as §1
# ELF4 = ELF4 (Homo sapiens, UniProt Q99607 1-663); conditions: protein: recombinant; tags: N-terminal GST; dsDNA, one strand shown
# Summary of the method: as §1
# ELK4 = target: T3, ELK4 (Homo sapiens, UniProt P28324-2 1-405); conditions: protein: recombinant; tags: N-terminal GST; dsDNA, one strand shown
# T3 sequence: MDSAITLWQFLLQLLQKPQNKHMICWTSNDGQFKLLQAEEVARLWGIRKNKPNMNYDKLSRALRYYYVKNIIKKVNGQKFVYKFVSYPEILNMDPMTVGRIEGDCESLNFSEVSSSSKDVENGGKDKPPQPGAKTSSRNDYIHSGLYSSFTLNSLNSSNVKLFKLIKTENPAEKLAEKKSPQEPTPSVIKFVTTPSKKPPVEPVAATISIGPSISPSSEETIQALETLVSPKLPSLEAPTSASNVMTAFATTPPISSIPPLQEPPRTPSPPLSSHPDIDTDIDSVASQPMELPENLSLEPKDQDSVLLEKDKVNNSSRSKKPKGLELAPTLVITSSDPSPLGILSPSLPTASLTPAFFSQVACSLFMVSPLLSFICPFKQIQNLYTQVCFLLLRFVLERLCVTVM
# Summary of the method: as §1
# ETV2 = target: T4, ETV2 (Homo sapiens, UniProt O00321 1-342); conditions: protein: recombinant; tags: N-terminal GST; dsDNA, one strand shown
# T4 sequence: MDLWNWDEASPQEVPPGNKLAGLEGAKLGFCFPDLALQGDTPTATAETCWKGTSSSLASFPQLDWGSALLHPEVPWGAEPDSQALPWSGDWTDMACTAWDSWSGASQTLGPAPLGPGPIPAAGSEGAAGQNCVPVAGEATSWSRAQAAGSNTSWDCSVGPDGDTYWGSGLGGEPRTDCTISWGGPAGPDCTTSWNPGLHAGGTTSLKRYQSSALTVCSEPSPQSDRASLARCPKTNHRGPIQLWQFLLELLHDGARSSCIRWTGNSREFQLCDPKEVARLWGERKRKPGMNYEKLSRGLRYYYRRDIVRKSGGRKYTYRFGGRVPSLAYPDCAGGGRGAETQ
# Summary of the method: as §1
# ELF3 = target: T5, ELF3 (Homo sapiens, UniProt P78545 1-371); conditions: protein: recombinant; tags: N-terminal GST; dsDNA, one strand shown
# T5 sequence: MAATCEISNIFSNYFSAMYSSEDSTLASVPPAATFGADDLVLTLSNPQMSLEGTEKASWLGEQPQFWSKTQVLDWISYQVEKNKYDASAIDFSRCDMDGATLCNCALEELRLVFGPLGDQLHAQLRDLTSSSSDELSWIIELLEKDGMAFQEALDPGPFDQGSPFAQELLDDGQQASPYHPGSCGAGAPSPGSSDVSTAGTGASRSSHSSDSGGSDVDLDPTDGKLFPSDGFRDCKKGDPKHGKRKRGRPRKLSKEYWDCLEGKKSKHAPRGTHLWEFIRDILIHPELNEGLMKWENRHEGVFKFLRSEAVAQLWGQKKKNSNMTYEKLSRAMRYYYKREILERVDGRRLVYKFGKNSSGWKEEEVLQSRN
# Summary of the method: as §1
# CRX = CRX (Homo sapiens, UniProt O43186 1-299); conditions: protein: recombinant; tags: N-terminal GST; dsDNA, one strand shown
# Summary of the method: as §1
# ETV1 = ETV1 (Homo sapiens, UniProt P50549 1-477); conditions: protein: recombinant; tags: N-terminal GST; dsDNA, one strand shown
# Summary of the method: as §1
# ERF = target: T6, ERF (Homo sapiens, UniProt P50548 1-548); conditions: protein: recombinant; tags: N-terminal GST; dsDNA, one strand shown
# T6 sequence: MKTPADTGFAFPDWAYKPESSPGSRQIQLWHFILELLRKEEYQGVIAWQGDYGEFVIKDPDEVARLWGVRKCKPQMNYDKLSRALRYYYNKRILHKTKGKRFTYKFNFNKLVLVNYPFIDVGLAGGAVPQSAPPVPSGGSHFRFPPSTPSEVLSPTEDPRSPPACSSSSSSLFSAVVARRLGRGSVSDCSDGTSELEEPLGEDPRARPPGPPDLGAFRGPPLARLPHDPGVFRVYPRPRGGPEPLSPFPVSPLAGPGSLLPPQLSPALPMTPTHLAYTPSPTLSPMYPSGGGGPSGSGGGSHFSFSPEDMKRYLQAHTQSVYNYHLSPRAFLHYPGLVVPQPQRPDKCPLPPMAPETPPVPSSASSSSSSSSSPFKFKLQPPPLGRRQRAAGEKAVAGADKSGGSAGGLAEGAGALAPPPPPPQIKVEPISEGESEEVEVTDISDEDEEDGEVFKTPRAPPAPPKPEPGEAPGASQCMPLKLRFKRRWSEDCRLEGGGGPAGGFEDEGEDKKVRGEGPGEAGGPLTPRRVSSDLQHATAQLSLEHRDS
# Summary of the method: as §1
# ETV3L = target: T7, ETV3L (Homo sapiens, UniProt Q6ZN32 1-361); conditions: protein: recombinant; tags: N-terminal GST; dsDNA, one strand shown
# T7 sequence: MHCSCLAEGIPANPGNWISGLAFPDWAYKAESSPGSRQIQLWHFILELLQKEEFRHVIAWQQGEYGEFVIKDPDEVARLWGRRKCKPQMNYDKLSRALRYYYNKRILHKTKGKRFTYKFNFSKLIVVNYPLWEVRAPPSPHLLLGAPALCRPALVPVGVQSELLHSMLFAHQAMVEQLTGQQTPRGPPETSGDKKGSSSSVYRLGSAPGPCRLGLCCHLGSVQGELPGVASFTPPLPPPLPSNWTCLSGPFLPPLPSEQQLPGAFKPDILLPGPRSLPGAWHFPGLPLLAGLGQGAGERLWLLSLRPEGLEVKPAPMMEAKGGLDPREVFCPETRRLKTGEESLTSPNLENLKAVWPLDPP
# Summary of the method: as §1
# ETS2 = target: T8, ETS2 (Homo sapiens, UniProt P15036 1-469); conditions: protein: recombinant; tags: N-terminal GST; dsDNA, one strand shown
# T8 sequence: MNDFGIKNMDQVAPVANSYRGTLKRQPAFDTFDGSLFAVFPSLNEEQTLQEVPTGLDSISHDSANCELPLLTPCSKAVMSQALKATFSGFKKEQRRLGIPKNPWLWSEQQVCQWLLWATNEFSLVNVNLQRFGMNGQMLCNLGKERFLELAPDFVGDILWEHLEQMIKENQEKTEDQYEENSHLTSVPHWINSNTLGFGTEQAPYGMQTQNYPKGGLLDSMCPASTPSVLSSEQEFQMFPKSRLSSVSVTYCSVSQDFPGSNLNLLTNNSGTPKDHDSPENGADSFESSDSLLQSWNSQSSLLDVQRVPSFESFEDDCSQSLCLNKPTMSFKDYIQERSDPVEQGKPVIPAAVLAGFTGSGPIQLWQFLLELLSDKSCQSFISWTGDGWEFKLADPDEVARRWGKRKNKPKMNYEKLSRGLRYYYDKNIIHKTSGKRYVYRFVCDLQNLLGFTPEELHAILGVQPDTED
# Summary of the method: as §1
# SPDEF = target: T9, SPDEF (Homo sapiens, UniProt O95238 1-335); conditions: protein: recombinant; tags: N-terminal GST; dsDNA, one strand shown
# T9 sequence: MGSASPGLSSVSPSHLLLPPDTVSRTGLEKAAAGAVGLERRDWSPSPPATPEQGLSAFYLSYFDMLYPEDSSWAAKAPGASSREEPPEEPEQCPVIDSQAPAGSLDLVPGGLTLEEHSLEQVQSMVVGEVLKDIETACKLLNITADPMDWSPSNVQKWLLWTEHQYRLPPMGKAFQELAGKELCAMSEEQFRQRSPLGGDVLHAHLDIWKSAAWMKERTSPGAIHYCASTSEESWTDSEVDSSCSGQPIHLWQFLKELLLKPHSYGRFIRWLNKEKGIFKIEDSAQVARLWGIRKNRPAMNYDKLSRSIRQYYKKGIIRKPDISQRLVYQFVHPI
# Summary of the method: as §1
# ETV7 = target: T10, ETV7 (Homo sapiens, UniProt Q9Y603 1-341); conditions: protein: recombinant; tags: N-terminal GST; dsDNA, one strand shown
# T10 sequence: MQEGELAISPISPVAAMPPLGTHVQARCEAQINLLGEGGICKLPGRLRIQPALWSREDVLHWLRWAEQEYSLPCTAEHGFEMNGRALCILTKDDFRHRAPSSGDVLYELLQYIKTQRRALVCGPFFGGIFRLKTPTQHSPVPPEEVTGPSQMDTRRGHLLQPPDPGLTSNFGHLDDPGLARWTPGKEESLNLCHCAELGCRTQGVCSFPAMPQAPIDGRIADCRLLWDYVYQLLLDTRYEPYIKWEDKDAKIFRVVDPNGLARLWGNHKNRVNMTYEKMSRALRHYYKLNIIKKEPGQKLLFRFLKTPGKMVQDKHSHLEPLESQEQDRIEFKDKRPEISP
# Summary of the method: as §1
# ELF5 = target: T11, ELF5 (Homo sapiens, UniProt Q9UKW6-2 1-255); conditions: protein: recombinant; tags: N-terminal GST; dsDNA, one strand shown
# T11 sequence: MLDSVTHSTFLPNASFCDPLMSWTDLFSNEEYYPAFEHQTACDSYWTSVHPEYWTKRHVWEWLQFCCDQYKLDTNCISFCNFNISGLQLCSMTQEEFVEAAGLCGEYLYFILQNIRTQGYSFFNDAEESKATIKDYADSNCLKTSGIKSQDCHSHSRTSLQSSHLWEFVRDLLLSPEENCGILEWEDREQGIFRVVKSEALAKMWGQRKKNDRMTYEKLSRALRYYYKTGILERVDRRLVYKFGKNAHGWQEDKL
# Summary of the method: as §1
# ETV3 = target: T12, ETV3 (Homo sapiens, UniProt P41162-2 1-143); conditions: protein: recombinant; tags: N-terminal GST; dsDNA, one strand shown
# T12 sequence: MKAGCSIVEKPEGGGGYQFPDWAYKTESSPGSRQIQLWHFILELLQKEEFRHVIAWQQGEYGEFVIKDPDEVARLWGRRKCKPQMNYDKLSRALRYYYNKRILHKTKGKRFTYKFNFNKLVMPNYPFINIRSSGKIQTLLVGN
# Summary of the method: as §1
# ETV6 = ETV6 (Homo sapiens, UniProt P41212 1-452); conditions: protein: recombinant; tags: N-terminal GST; dsDNA, one strand shown
# Summary of the method: as §1
# Chain of ETV5 (P41161 whole entry): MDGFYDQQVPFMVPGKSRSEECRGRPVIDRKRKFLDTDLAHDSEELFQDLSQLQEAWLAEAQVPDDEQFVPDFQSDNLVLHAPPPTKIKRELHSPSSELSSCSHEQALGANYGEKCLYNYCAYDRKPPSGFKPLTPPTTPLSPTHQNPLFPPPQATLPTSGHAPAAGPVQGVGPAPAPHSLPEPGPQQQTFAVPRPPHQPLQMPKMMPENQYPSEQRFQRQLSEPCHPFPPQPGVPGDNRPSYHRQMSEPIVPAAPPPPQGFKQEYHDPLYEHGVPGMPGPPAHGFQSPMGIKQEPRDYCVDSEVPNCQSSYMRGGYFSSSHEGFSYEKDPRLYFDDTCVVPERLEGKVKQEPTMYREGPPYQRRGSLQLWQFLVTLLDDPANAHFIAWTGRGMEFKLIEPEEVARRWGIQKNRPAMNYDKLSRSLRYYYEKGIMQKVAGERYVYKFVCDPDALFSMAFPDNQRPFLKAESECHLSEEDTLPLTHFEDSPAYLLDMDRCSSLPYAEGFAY
# Chain of ELF4 (Q99607 whole entry): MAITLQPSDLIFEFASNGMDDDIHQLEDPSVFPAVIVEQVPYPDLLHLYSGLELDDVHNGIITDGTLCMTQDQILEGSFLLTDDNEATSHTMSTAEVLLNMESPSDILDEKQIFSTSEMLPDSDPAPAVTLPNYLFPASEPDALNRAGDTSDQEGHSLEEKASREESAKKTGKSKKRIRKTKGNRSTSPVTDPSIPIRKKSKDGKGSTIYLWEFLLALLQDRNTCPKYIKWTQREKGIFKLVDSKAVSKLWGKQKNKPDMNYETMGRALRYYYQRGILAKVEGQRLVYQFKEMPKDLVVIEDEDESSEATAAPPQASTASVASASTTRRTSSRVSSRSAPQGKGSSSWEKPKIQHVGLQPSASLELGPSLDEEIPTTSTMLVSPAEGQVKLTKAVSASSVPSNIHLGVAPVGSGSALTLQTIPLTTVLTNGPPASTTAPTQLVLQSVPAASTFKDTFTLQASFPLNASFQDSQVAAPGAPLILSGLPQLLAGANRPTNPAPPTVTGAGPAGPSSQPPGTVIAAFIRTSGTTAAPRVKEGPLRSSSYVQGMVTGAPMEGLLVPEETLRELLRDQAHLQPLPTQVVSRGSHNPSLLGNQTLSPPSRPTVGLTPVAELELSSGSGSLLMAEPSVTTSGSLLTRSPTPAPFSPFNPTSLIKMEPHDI
# Chain of HSF1 (Q00613 whole entry): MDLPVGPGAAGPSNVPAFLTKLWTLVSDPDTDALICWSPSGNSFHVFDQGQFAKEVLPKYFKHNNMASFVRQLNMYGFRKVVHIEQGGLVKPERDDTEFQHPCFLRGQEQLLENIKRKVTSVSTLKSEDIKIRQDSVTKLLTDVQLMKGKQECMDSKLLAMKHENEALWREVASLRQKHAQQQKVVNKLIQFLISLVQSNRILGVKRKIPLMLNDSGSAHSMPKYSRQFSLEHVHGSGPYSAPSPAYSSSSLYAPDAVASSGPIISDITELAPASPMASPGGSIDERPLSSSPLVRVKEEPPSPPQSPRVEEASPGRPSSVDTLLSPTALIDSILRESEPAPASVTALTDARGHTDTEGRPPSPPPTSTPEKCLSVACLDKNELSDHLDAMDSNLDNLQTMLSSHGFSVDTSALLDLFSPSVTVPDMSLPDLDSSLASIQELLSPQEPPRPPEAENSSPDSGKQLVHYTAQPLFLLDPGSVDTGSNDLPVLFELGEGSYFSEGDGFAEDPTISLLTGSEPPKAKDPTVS
# Chain of ETV1 (P50549 whole entry): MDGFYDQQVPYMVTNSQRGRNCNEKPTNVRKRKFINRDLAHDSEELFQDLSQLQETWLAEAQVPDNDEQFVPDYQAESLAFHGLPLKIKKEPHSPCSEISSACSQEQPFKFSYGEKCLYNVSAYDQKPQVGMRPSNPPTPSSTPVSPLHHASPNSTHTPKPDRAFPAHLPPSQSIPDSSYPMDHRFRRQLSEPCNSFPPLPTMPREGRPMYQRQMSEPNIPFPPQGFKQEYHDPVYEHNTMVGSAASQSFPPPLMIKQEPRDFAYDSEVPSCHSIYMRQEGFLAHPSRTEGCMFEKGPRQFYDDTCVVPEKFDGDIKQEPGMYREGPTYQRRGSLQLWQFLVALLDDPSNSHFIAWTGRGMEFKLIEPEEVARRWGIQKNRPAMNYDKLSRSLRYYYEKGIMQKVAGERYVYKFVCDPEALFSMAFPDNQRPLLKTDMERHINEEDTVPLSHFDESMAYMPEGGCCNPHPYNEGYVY
# Chain of ETV6 (P41212 whole entry): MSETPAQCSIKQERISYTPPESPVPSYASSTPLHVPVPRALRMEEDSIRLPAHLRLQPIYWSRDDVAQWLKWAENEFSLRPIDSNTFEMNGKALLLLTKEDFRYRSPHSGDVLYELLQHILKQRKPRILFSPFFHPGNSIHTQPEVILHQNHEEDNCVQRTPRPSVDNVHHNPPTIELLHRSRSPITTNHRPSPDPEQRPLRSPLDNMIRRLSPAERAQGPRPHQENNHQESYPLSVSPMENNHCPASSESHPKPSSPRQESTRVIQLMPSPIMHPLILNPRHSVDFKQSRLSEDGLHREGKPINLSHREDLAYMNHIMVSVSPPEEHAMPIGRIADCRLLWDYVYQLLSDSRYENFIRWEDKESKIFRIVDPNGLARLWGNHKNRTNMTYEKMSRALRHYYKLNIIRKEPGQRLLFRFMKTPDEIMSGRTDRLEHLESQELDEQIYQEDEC
# Chain of CRX (O43186 whole entry): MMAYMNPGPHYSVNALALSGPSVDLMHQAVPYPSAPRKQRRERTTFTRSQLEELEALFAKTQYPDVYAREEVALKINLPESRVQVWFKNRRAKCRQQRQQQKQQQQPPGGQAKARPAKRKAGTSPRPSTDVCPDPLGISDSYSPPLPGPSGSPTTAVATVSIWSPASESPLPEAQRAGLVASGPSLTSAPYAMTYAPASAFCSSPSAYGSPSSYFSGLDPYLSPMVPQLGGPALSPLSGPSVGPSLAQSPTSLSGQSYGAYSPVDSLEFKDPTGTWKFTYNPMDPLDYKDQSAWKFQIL
sequence,measurement,setting,value
AATCAC,binding signal,FEV,"1.09 fold enrichment (6-mer frequency, TF over GST control)"
same,binding signal,ETV5,"1.14 fold enrichment (6-mer frequency, TF over GST control)"
same,binding signal,HSF1,"1.08 fold enrichment (6-mer frequency, TF over GST control)"
same,binding signal,SPIC,"1.08 fold enrichment (6-mer frequency, TF over GST control)"
same,binding signal,ELF4,"1.09 fold enrichment (6-mer frequency, TF over GST control)"
same,binding signal,ELK4,"1.11 fold enrichment (6-mer frequency, TF over GST control)"
same,binding signal,ETV2,"1.18 fold enrichment (6-mer frequency, TF over GST control)"
same,binding signal,ELF3,"1.12 fold enrichment (6-mer frequency, TF over GST control)"
same,binding signal,CRX,"1.3 fold enrichment (6-mer frequency, TF over GST control)"
same,binding signal,ETV1,"1.08 fold enrichment (6-mer frequency, TF over GST control)"
same,binding signal,ERF,"1.05 fold enrichment (6-mer frequency, TF over GST control)"
same,binding signal,ETV3L,"1.12 fold enrichment (6-mer frequency, TF over GST control)"
same,binding signal,ETS2,"1.06 fold enrichment (6-mer frequency, TF over GST control)"
same,binding signal,SPDEF,"1.05 fold enrichment (6-mer frequency, TF over GST control)"
same,binding signal,ETV7,"1.02 fold enrichment (6-mer frequency, TF over GST control)"
same,binding signal,ELF5,"1.09 fold enrichment (6-mer frequency, TF over GST control)"
same,binding signal,ETV3,"1.07 fold enrichment (6-mer frequency, TF over GST control)"
same,binding signal,ETV6,"1.09 fold enrichment (6-mer frequency, TF over GST control)"
